The whole screen tested about 9,900 compounds, of which about 90 (0.9%) were called active. Roughly 2% stayed inconclusive and do not appear here. This is one part of a sample in which actives are shown more often than they occur.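 How the source made its calls: active means mean normalized replicate activity at least 50 and at least half of replicates each reaching 50; inconclusive means only one of the two criteria met; inactive means neither criterion met.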

A short description of this assay: reduction of CTGF mRNA in DLD1 cells – DLD1 colon cancer cells, RT-qPCR, single point, primary screen (AID 743449).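 Further: 0% = neutral control wells and 100% = dasatinib control wells; higher means stronger suppression of CTGF expression like dasatinib.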 The settings on record: 24 h, at 12.5 µM, active compounds read high. On the technique in general: In qPCR the cycle at which signal appears reflects the starting amount.
With `CCCN1C[C@H](C)[C@H](OC)CN(C)C(=O)c2ccc(NS(=O)(=O)c3cn(C)cn3)cc2OC[C@H]1C`, the inhibition was -8.06% (inactive).
With `COc1ccccc1-c1cccc(-c2nc(C(=O)NCc3ccncc3)cc3c2[C@H](CCO)N([S@@](=O)C(C)(C)C)C3)c1`, the inhibition is 19.4% (inactive).
Then `CCS(=O)(=O)Nc1ccc2c(c1)C(=O)N(C)[C@H]1CC[C@H](CC(=O)N3CCN(C)CC3)O[C@H]1CO2`, with 51.4% (active).
In the case of `C[C@H](CO)N1C[C@H](C)[C@@H](CN(C)S(C)(=O)=O)Oc2ncc(-c3ccc(F)cc3)cc2C1=O`, the inhibition is 15.8% (inactive).
Under `COc1ccccc1C(=O)Nc1ccc2c(c1)C(=O)N(C)C[C@H](OC)[C@@H](C)CN(C(C)=O)[C@@H](C)CO2` stands 64.2% (active); under `COc1ccccc1NC(=O)N[C@H]1CC[C@H](CCNS(=O)(=O)c2ccc(Cl)cc2)O[C@@H]1CO`, 8.99% (inactive).
Then `CC(=O)N1C[C@@H]2N[C@H](C1)C2c1ccc(-c2ccccc2)cc1` (some centres undefined), with -22.3% (inactive); and `COCC(=O)N1CC[C@@H]2[C@@H](CO)Nc3ccc(C#Cc4ccc(F)cc4)cc3[C@@H]21`, with 12.9% (inactive).
Then `C[C@H](CO)N1C[C@H](C)[C@@H](CN(C)S(=O)(=O)c2cn(C)cn2)OCc2ccccc2-c2ccccc2C1=O`, with 13.5% (inactive); and `O=C(Nc1ccc(C(F)(F)F)cc1)Nc1ccc2c(c1)[C@H]1C[C@H](CC(=O)N3CCc4ccccc4C3)O[C@@H](CO)[C@H]1O2`, with 57.2% (active); and `CCC(=O)N1C[C@H](C)[C@@H](OC)CN(C)C(=O)c2cc(NC(=O)Nc3ccc(Cl)cc3)ccc2OC[C@@H]1C`, with 59.6% (active).
For the molecule `CCCC(=O)N1CCC2(CC1)CN[C@H](CO)c1[nH]c3cc(OC)ccc3c12`, the inhibition is 2.25% (inactive).
Then `COc1cccc(CNC(=O)[C@H]2[C@H](CO)[C@H]3Cn4c(ccc(-c5cncnc5)c4=O)[C@H]3N2C)c1`, with 1.36% (inactive).
Under `CO[C@H]1CN(C)C(=O)c2cc(NC(=O)Nc3ccccc3F)ccc2OC[C@H](C)N(CCC(F)(F)F)C[C@@H]1C` stands 65.1% (active).
Then `C[C@@H]1CC=CC[C@H](c2ccc(F)cc2)NC(=O)[C@@H](Cc2ccccc2)N(C)C(=O)c2ccccc2O1` (mixture of isomers), with 60.2% (active); and `CC(=O)N1CCCCN2[C@H](CO)[C@H](c3ccc(-c4ccccc4)cc3)[C@H]2C1`, with 9.46% (inactive); and `CN1c2ccc(Br)cc2[C@@H]2[C@@H](CCN2S(=O)(=O)c2ccccc2F)[C@@H]1CO`, with 9.29% (inactive).
For `CN(C)CC(=O)N1CC2(C1)[C@H](c1ccccc1)[C@H](CO)N2S(C)(=O)=O`, the inhibition was -45.5% (inactive).
In the case of `C[C@@H]1CN([C@@H](C)CO)C(=O)c2ccccc2-c2ccccc2CO[C@@H]1CN(C)S(=O)(=O)c1cn(C)cn1`, the inhibition was 63% (active).
Then `CCCNC[C@@H]1[C@@H](c2ccc(C3=CCCCC3)cc2)[C@@H](CO)N1C(=O)C1CCC1`, with -79.5% (inactive).
As to `CN1C(=O)c2cc(NS(=O)(=O)c3ccccc3F)ccc2OC[C@@H]2O[C@H](CC(=O)NC3Cc4ccccc4C3)CC[C@@H]21`, the inhibition was -9.49% (inactive).
For the molecule `C[C@H]1CN([C@@H](C)CO)C(=O)c2ccccc2-c2ccccc2CO[C@H]1CN(C)Cc1ccc2c(c1)OCCN2C`, the inhibition is -29.2% (inactive).
In the case of `C/C=C/c1ccc([C@@H]2[C@@H](CO)N(CC3CCCC3)C23CN(S(=O)(=O)CC)C3)cc1`, the inhibition is -26.7% (inactive).
Then `CCC(=O)N(CC(C)C)C[C@@H]1[C@@H](c2ccccc2)[C@H](CO)N1C(=O)C1CCC1`, with 3.26% (inactive); and `CS(=O)(=O)N1[C@@H](CO)[C@@H](c2ccccc2)C12CN(Cc1cc(F)ccc1F)C2`, with 2.97% (inactive); and `CN1C(=O)c2cc(NC(=O)Cc3cccs3)ccc2OC[C@H]2O[C@@H](CC(=O)NCCc3ccncc3)CC[C@@H]21`, with -83.9% (inactive).
Under `Cc1cccc(S(=O)(=O)N2C[C@H](O)COC[C@@H]3O[C@@H](CC(=O)Nc4ccccc4)CC[C@H]32)c1` stands 8.1% (inactive); under `CCNC(=O)[C@@H]1[C@@H](CO)[C@@H]2Cn3c(cccc3=O)[C@H]1N2C(=O)Nc1cc(F)ccc1F`, -43% (inactive); under `O=C(NCC1CC1)[C@H]1[C@H](CO)[C@H]2Cn3c(ccc(-c4cccnc4)c3=O)[C@H]2N1Cc1cocn1`, -2.27% (inactive).
On to `Cc1ccc(S(=O)(=O)N2CC[C@@H]3[C@H]2c2cc(-c4cccc(C(=O)N(C)C)c4)ccc2N[C@@H]3CO)cc1`, for which the inhibition was 68.4% (active).
As for `O=C(c1ccccc1F)N1CC[C@H]2[C@H](CO)Nc3ccc(Br)cc3[C@H]21`, the inhibition was -3.54% (inactive).
Under `C[C@H]1CN([C@@H](C)CO)C(=O)c2cc(NS(=O)(=O)c3cn(C)cn3)ccc2O[C@H]1CN(C)S(=O)(=O)c1ccc(F)cc1` stands -21.9% (inactive).
Take `COc1ccc2c3c(n(C)c2c1)[C@@H](CO)N(CC1CC1)CC31CN(S(=O)(=O)c2cn(C)cn2)C1`: the inhibition is 10% (inactive).
As for `Cc1ccc(S(=O)(=O)N2C[C@@H](O)COC[C@H]3O[C@@H](CC(=O)NCc4ccc5c(c4)OCO5)CC[C@@H]32)cc1`, the inhibition is 25.4% (inactive).
For the molecule `CCS(=O)(=O)N1CC2(CN(C(=O)c3ccc(F)cc3)[C@@H](CO)c3[nH]c4cc(OC)ccc4c32)C1`, the inhibition was 11.6% (inactive).
Take `COc1ccc(S(=O)(=O)N(C)C[C@@H]2Oc3c(NC(=O)c4nc5ccccc5s4)cccc3C(=O)N([C@H](C)CO)C[C@H]2C)cc1`: the inhibition is 9.74% (inactive).
As to `N#Cc1cccc(-c2ccc3c(c2)[C@@H]2[C@@H](CCN2S(=O)(=O)c2ccc(F)cc2)[C@H](CO)N3)c1`, the inhibition was 63% (active).
Under `C[C@@H]1CN([C@H](C)CO)C(=O)Cc2cc(NC(=O)C3CCCCC3)ccc2O[C@H]1CN(C)Cc1ccc(Cl)c(Cl)c1` stands -7.16% (inactive); under `COc1ccccc1C#Cc1ccc([C@@H]2[C@@H](C#N)N(C(=O)C3CCC3)[C@@H]2CO)cc1`, 21% (inactive); under `CCCC#Cc1ccc([C@@H]2[C@H]3CN(S(=O)(=O)c4ccccc4C)CC(=O)N3[C@H]2CO)cc1`, 26.1% (inactive).
`CN1C(=O)c2cc(NC(=O)c3cccc(Cl)c3)ccc2OC[C@H]2O[C@H](CC(=O)NC3CCCCC3)CC[C@H]21`: the inhibition was -12.4% (inactive).

A word on the inhibition: it is the relative decrease from the control value, in per cent.

For the origin of these results see PubChem BioAssay AID743449 (Broad Institute, 2014).
